NadD block – blocks S. aureus nicotinate mononucleotide adenylyltransferase; inhibition, % at 20 µM; hit rate 0.78% among 360,000; AID 602399; purified NadD enzyme, colorimetric absorbance read-out; in the data active = inhibition above about 26%
rCAG RNA binder – molecules binding r(CAG) RNA repeats. r(CAG) RNA repeat, TO-PRO-1 dye displacement fluorescence. inhibition, % at 3 µM. hit rate 1.3% among 370,000;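 active = inhibition above the plate cutoff, the mean of all test compounds on that plate plus 3 SD, cut at about 35% in these data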;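 note: higher means more dye released from RNA so lower well fluorescence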
NR3A LBD binder – modulates the human NR3A ligand-binding domain | Tm shift relative to glycine control, % at 25 µM | NR3A LBD differential scanning fluorimetry, Tm shift; 0% = protein alone, 100% = glycine-bound protein | hit rate 2.5% among 340,000;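 active = melting temperature shift of at least 10% of the positive control shift, at one fixed dose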
FAS-TE inh – FAS thioesterase (human) inhibition. P49327. recombinant FAS-TE, OMFH fluorogenic substrate, fluorescence endpoint. inhibition, % at 15 µM. hit rate 0.67% among 360,000;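 active = compounds whose normalised, plate-corrected inhibition of enzyme fluorescence in the single-dose primary screen is 50% or more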
A number is an active result; i = inactive; nt = no result given. A selection: hits, their analogues and other compounds. The true share with any hit is near 4.3%.

SMILES	NadD block	rCAG RNA binder	NR3A LBD binder	FAS-TE inh
O=C(NCc1ccccc1Br)c1cccc2c1C(=O)c1ccc(N3CCC(Cc4ccccc4)CC3)cc1S2(=O)=O	33	nt	i	i
COc1cccc(NC(=O)Cc2csc(NC(=O)Nc3ccccc3OC)n2)c1	i	i	29	i
CC(C)=CCc1c(O)ccc(C(=O)Cc2ccccc2)c1O	i	i	18	i
Cc1cnc(NC(=O)CCNC(=O)c2ccc([N+](=O)[O-])cc2)s1	i	i	i	i
CCOC1=C2CN(S(=O)(=O)c3ccc(C)cc3)C(c3ccc(CC)cc3)CC2n2c(=O)n(-c3ccccc3)c(=O)n2C1 (centres undefined)	nt	i	nt	nt
COc1ccc(-c2nn(-c3ccccc3)cc2/C=C/C(=O)OCC(=O)Nc2cccc(C#N)c2)cc1	i	i	25	i
CCOC(=O)[C@]12CCCCC/C=C\1N(CCc1ccc(Cl)cc1)C(=O)[C@H]2CC(=O)NCCC(C)C	nt	i	nt	nt
Cc1ccccc1-n1c(SCC(=O)c2c(N)n(C)c(=O)n(C)c2=O)nnc1-c1cccnc1	i	i	i	i
CC(=O)N1C=CN(C(C)=O)C(c2cn(C)c3ccccc23)C1c1cn(C)c2ccccc12 (centres undefined)	i	i	14	i
Cc1nc(NC(=O)/C=C/c2ccccc2)sc1C(=O)Nc1ccccc1	i	i	21	i
C/C(=N\NC(=O)c1cccc(N/N=C(\C)c2cc(O)ccc2O)c1)c1cc(O)ccc1O	i	i	14	i
Cc1ccc(-n2c(N)c(C#N)c(-c3ccc(Cl)cc3)c(C#N)c2=O)cc1	i	i	20.0	i
COc1ccc(/C=N\NC(=S)SCN2C(=O)C3CCC(C)(C2=O)C3(C)C)cc1 (centres undefined)	i	i	i	i
N#C/C(=C(/O)COC(=O)c1ccccc1O)c1nc2ccccc2s1	i	i	13	i
O=C(NCCN1C(=O)C2C3C=CC(C3)C2C1=O)c1cc(Cl)cc(Cl)c1 (centres undefined)	nt	i	nt	nt
Cn1cccc1/C=N/NC(=O)c1cc2ccccc2cc1O	i	i	i	i
CC(=O)c1ccc(NC(=O)Nc2ccc(S(=O)(=O)N3CCCC3)cc2)cc1	i	i	30	i
O=C(Nc1ccc2c(c1)OCO2)c1cccs1	i	i	11	i
O=C(Nc1ccc(F)cc1)c1ccc(S(=O)(=O)N2CCCC2)cc1	i	i	i	i
C=CCN1[C@@H](C)[C@@H](c2ccccc2)Oc2c(Cl)cccc2S1(=O)=O	nt	i	nt	nt
COc1ccc(C=NNc2ccc(S(=O)(=O)Nc3ccccc3C(=O)O)cc2[N+](=O)[O-])c(OC)c1	i	nt	457	i
O=C(C1CCCN1S(=O)(=O)c1ccc(Cl)s1)N1CCN(c2ccccc2)CC1 (centres undefined)	nt	i	nt	nt
O=C(CCc1ccccc1)NNC(=O)COc1ccccc1	i	i	13	i
CC(C)C[C@@H](CN1CCCC1CN1C(=S)NC[C@@H]1Cc1ccccc1)N1C[C@H](Cc2ccccc2)N(CC2CCCCCC2)C1=S (some centres undefined)	i	i	nt	i
O=C(COc1ccccc1)Nc1ccc2c(c1)Cc1cc(NC(=O)COc3ccccc3)ccc1-2	i	i	23	i
SMILES	NadD block	rCAG RNA binder	NR3A LBD binder	FAS-TE inh
CCCCNC(=O)Nc1ccccc1C(=O)NCCC	i	i	i	i
O=C(CC1c2cc(F)ccc2C=C(c2ccsc2)N1c1ccc(C#CCCO)cc1)c1ccco1 (centres undefined)	i	i	nt	i
CCOC(=O)c1ccc(-n2[nH]c(-c3ccccc3)cc2=O)cc1	i	49	i	i
COc1ccc2c(c1)CCCN2C(=O)C1CCCN(S(=O)(=O)c2c(C(C)C)cc(C(C)C)cc2C(C)C)C1 (centres undefined)	nt	i	nt	nt
Cc1ccc(-c2cc(N)n(-c3ccccc3)n2)cc1	i	i	26	i
O=C(O)c1cccc(S(=O)(=O)Nc2ccc(-c3ccccc3)cc2)c1	i	i	i	i
CCc1csc(N2[C@H](CN(CCOC)S(=O)(=O)c3ccccc3[N+](=O)[O-])[C@H](c3ccccc3)[C@@H]2CO)n1	nt	i	nt	nt
COC(=O)c1ccc(NC(=O)Nc2ccc3c(c2)OCO3)cc1	i	i	24	i
NC(=S)n1[nH]c(-c2ccc([N+](=O)[O-])cc2)c(N=Nc2cccc(Cl)c2)c1=O	93.4	i	24.6	i
O=C1CN(c2nc(-c3ccccc3)c3cc(Cl)ccc3n2)c2ccccc2N1	i	i	i	i
O=C(Cc1cn(Cc2ccccc2)c2ccccc12)Nc1ccc(Nc2cccnc2)cc1	nt	i	nt	nt
O=C(Nc1c(-c2ccc(C(F)(F)F)cc2)nc2ncccn12)c1ccccc1	nt	i	nt	nt
O=C1C[C@@H](c2ccccc2)N=C2N(CC3CC3)C/C(=C/c3ccccc3)N12	nt	i	nt	nt
CC1C=CC=CCCC=CC=CC=CC=CC(OC2O[C@H](C)[C@@H](O)[C@H](N)[C@@H]2O)CC(O)C(C(=O)O)C(O)CC(=O)CC(O)C(O)CCC(O)CC(O)CC(O)CC(=O)OC(C)C(C)C1O (some centres undefined)	nt	i	nt	nt
Oc1ccccc1C1Nc2cccc3cccc(c23)N1	i	i	11	i

Source: PubChem BioAssay (several laboratories)
